Here are results for 38 compounds from PubChem BioAssay (NCATS).

Results filed as inconclusive are left out. Entries that show only a call come without a potency. Calls of active or inactive are those of the source. Calls come from the whole dose curve.
Potency is the fitted concentration of half-maximal effect.

Nucleoprotein (Lymphocytic choriomeningitis virus (strain Armstrong)), sequence (P09992 whole entry, looked up): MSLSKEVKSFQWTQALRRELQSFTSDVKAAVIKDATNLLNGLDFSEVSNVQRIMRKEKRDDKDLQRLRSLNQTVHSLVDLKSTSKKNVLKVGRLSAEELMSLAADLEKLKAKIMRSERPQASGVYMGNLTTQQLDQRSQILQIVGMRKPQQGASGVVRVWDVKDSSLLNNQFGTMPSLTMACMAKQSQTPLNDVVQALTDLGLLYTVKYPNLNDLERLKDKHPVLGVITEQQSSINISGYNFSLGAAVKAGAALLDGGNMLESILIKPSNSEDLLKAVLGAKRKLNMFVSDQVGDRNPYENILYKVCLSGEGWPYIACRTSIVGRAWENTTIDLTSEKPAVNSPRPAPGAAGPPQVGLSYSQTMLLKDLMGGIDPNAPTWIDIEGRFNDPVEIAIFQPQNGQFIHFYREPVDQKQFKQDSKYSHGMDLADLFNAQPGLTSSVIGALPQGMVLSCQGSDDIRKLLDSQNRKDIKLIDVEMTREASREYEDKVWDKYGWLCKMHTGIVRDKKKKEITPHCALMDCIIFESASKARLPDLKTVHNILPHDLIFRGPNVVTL

The test has as its target Nucleoprotein (Lymphocytic choriomeningitis virus (strain Armstrong)) (UniProt P09992). The test can be described thus: qHTS for Inhibitors of the Functional Ribonucleoprotein Complex (vRNP) of Lymphocytic Choriomeningitis Arenaviruses (LCMV): LCMV Primary Screen - GLuc reporter signal (AID 1347086). Note: nearly all actives have a fitted effect of over 70% in size. The following applies: LCMV minigenome vRNP cell assay, Gaussia luciferase reporter; series mostly up to 57.5 µM; activity change, negative = inhibition: at the top concentration. On the technique in general: Quantitative high-throughput screening tests each substance at several concentrations.
For `Cc1nccn1CC1CCc2c(c3ccccc3n2C)C1=O` (stereo not drawn), the Potency result was “inactive”.

With `CNCCc1ccccn1`, the “activity change, negative = inhibition” value was 1.14% (inactive).

On to `CC/C=C(\C(=O)N[C@@H]1C(=O)N2C(C(=O)OCOC(=O)C(C)(C)C)=C(COC(N)=O)CS[C@H]12)c1csc(N)n1`, for which the Potency entry was “inactive”.

Turning to `Cc1ccnc2c1NC(=O)c1cccnc1N2C1CC1`, the “activity change, negative = inhibition” value is -11.5% (inactive).

`NS(=O)(=O)c1cc2c(cc1C(F)(F)F)NCNS2(=O)=O`: the “activity change, negative = inhibition” value is -7.07% (inactive).

Regarding `C[C@@H](O)[C@H]1C(=O)N2C(C(=O)O)=C(S[C@@H]3CN[C@H](C(=O)N(C)C)C3)[C@H](C)[C@H]12`, the Potency result is “inactive”.

With `CCCCC1=NC2(CCCC2)C(=O)N1Cc1ccc(-c2ccccc2-c2nn[nH]n2)cc1`, the “activity change, negative = inhibition” value is -79.8% (inactive).

`CO[C@@H](C(=O)N1Cc2[nH]nc(NC(=O)c3ccc(N4CCN(C)CC4)cc3)c2C1)c1ccccc1`: the “activity change, negative = inhibition” value was 25.3% (inactive).

`O=C(O)c1ccc(-n2nc(-c3ccccc3O)nc2-c2ccccc2O)cc1`: the Potency result is “inactive”.

Consider `CN(C)CCC=C1c2ccccc2C=Cc2ccccc21`, for which the Potency result was “inactive”.

For the compound `O=C1CCC(N2C(=O)c3ccccc3C2=O)C(=O)N1` (stereo not drawn), the Potency entry was “inactive”.

For the compound `N=c1nc(N2CCCCC2)cc(N)n1O`, the Potency entry is “inactive”.

Consider `Cn1cnc2c(F)c(Nc3ccc(Br)cc3Cl)c(C(=O)NOCCO)cc21`, for which the “activity change, negative = inhibition” value is 6.68% (inactive).

Regarding `O=C1N=C(O)CN1/N=C/c1ccc(-c2ccc([N+](=O)[O-])cc2)o1`, the Potency result is “inactive”.

Regarding `COC(=O)[C@H]1[C@H]2C[C@@H]3c4[nH]c5cc(OC)ccc5c4CCN3C[C@H]2C[C@@H](OC(=O)c2cc(OC)c(OC)c(OC)c2)[C@@H]1OC`, the “activity change, negative = inhibition” value was 0.0709% (inactive).

For the compound `CCCCNC(=O)NS(=O)(=O)c1ccc(C)cc1`, the Potency entry is “inactive”.

As for `CC(C)C[C@H](NC(=O)[C@H](Cc1ccccc1)NC(=O)c1cnccn1)B(O)O`, the Potency was 344 nM (active).

As for `CC1(C)NC(=O)N(c2ccc([N+](=O)[O-])c(C(F)(F)F)c2)C1=O`, the Potency result is “inactive”.

With `CC(C)(C#N)c1cc(Cn2cncn2)cc(C(C)(C)C#N)c1`, the Potency result is “inactive”.

With `Cc1ccsc1C(=CCCN1CCC[C@@H](C(=O)O)C1)c1sccc1C`, the “activity change, negative = inhibition” value is 0.915% (inactive).

With `CCC(C)n1ncn(-c2ccc(N3CCN(c4ccc(OC[C@H]5CO[C@](Cn6cncn6)(c6ccc(Cl)cc6Cl)O5)cc4)CC3)cc2)c1=O` (stereo partly drawn), the Potency result was “inactive”.

For `C[C@@H](NCCCc1cccc(C(F)(F)F)c1)c1cccc2ccccc12`, the Potency entry was “inactive”.

As for `CCC(=O)O[C@H]1[C@H](O[C@@H]2[C@@H](C)[C@H](O[C@H]3C[C@@](C)(OC)[C@@H](O)[C@H](C)O3)[C@@H](C)C(=O)O[C@H](CC)[C@@](C)(O)[C@H](O)[C@@H](C)C(=O)[C@H](C)C[C@@]2(C)O)O[C@H](C)C[C@@H]1N(C)C`, the “activity change, negative = inhibition” value was 24.8% (inactive).

Regarding `Nc1nc2c(ncn2COCCO)c(=O)[nH]1`, the Potency result is “inactive”.

For `C[C@@H]1C[C@H]2[C@@H]3CCC4=CC(=O)C=C[C@]4(C)[C@@]3(F)[C@@H](O)C[C@]2(C)[C@@]1(O)C(=O)CO`, the “activity change, negative = inhibition” value was 11.8% (inactive).

For `CC(=O)OCC(CCn1cnc2cnc(N)nc21)COC(C)=O`, the Potency entry was “inactive”.

With `CCOc1ccc2ccccc2c1C(=O)N[C@@H]1C(=O)N2[C@@H]1SC(C)(C)[C@@H]2C(=O)O`, the “activity change, negative = inhibition” value is 20.6% (inactive).

Regarding `O=C(OC1C[C@H]2CC[C@@H](C1)[N+]21CCCC1)C(O)(c1ccccc1)c1ccccc1` (stereo partly drawn), the “activity change, negative = inhibition” value is 133% (inactive).

Regarding `CCCN[C@H]1CCc2nc(N)sc2C1`, the Potency result is “inactive”.

Regarding `N[C@@H](Cc1cc(I)c(Oc2cc(I)c(O)c(I)c2)c(I)c1)C(=O)O`, the Potency result is “inactive”.

Consider `COC(=O)[C@@H]1CC2=CC(=O)CC[C@]2(C)[C@@]23O[C@@H]2C[C@@]2(C)[C@@H](CC[C@@]24CCC(=O)O4)[C@H]13`, for which the “activity change, negative = inhibition” value is -0.467% (inactive).

In the case of `CC(C)(C(=O)O)c1ccc(C(O)CCCN2CCC(C(O)(c3ccccc3)c3ccccc3)CC2)cc1` (stereo not drawn), the Potency entry is “inactive”.

Turning to `COc1nc(N)nc2c1ncn2[C@@H]1O[C@H](CO)[C@@H](O)[C@@H]1O`, the “activity change, negative = inhibition” value is -17.7% (inactive).

Turning to `CN(N=O)C(=O)N[C@@H]1[C@@H](O)[C@H](O)[C@@H](CO)O[C@@H]1O`, the “activity change, negative = inhibition” value is 0.191% (inactive).

Consider `O[C@@H]1CO[C@H]2[C@@H]1OC[C@@H]2O`, for which the “activity change, negative = inhibition” value is 0.603% (inactive).

`O=C1CCc2cc(OCCCCc3nnnn3C3CCCCC3)ccc2N1`: the Potency result was “inactive”.

For the compound `CN(C)C(=N)N=C(N)N`, the Potency entry is “inactive”.

As to `Nc1nnc(-c2cccc(Cl)c2Cl)c(N)n1`, the Potency entry is “inactive”.
